# Measured values reported in PubChem BioAssay.
# Values joined by “and” are separate entries in the source; they are usually repeats but may differ in a detail not shown here. Equal entries are not always repeated. Active and inactive are the calls of the source.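 How the source made its calls, unless noted: active means thallium flux through the channel raised or lowered by more than 3 SD from vehicle-only wells, actives on both sides; inactive means the rest.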
# Key:
# [1] = liver-stage malaria parasite growth inhibition, primary screen, cell-based, HepG2, luciferase luminescence, HepG2 viability (AID 624349; in the data active means parasite load remaining mostly below about 12%, no sharp cut-off; inactive means mostly above about 10%;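 further: 100% = mean of DMSO negative control wells on the same plate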); settings: P. berghei liver stage in HepG2, luciferase luminescence, concentration not given here; parasite load remaining: stronger effect = lower value; viability: measured here: HepG2 viability without parasites
# [2] = target: 6-phosphogluconate dehydrogenase, decarboxylating (Homo sapiens) (UniProt P52209); assay: 6PGD enzyme inhibitors, primary screen, biochemical, human, recombinant enzyme, NADPH absorbance (AID 1159550;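 active means at least 20% inhibition of 6-phosphogluconate dehydrogenase activity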); settings: recombinant 6PGD, NADPH absorbance 341 nm; at 10 µM; stronger effect = higher value
# [3] = sensitizers of A549 cells to miR-34 induction, primary screen, imaging, A549 dox-inducible miR-34, nuclei and caspase counts (AID 1347080;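 active means compounds whose cell count with miR-34 switched on is under 0.7 times the count with it off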); settings: A549 miR-34 inducible, Hoechst nuclei count, 48 h
# [4] = survival rescue of mitochondrial mutant cells in low glucose, primary screen, MELAS cybrids, Rieske KO mouse fibroblasts, CellTiter-Glo (AID 1508586;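 active means mean z-score across replicates of 1.96 or higher in either the MELAS or the Rieske mutant cell line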;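 further: z relative to plate mean and SD of compound and empty wells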)
# [5] = target: NAD(+) hydrolase SARM1 (Homo sapiens) (UniProt Q6SZW1); assay: SARM1 TIR NADase inhibitors, cell lysate, NAD-Glo luminescence (AID 1508614;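 active means compound whose remaining NAD level is above about 45 nM, limit read from the data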); settings: SAM-TIR HEK293T lysate NADase, at 1 µM, stronger effect = higher value
# [6] = target: Mitogen-activated protein kinase 7 (Homo sapiens) (UniProt Q13164); assay: ERK5 transactivation activators in reporter cells, primary screen, cell-based, HTS (AID 1508626;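 active means luciferase signal above three times the same-plate solvent-only control wells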;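 further: luciferase driven by Gal4-ERK5 fusion binding five Gal4 sites before minimal TATA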); settings: HeLa Gal4-ERK5 transactivation, 18 h, at 5 µM, stronger effect = higher value
# [7] = viability rescue of complex I mutant cybrids, primary screen, cell-based, galactose medium, ATP luminescence (AID 1645843;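 active means z-score of at least 1.8 in each of two replicates, scored against plate mean and spread of sample wells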;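 further: positive z means more ATP and so rescue of galactose-driven cybrid death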); settings: complex I mutant cybrid cells, 72 h, stronger effect = higher value
# [8] = Cy5 fluorescence interference with SSB-bound oligo, artefact control for HCV NS3 helicase inhibitor project, biochemical, NIH Clinical Collection, E. coli SSB (AID 743268; call rule not given here)
# [9] = system: Hepatitis C virus NS3 helicase; assay: HCV NS3 helicase inhibitors, primary screen, biochemical, fluorescence polarization, NIH Clinical Collection (AID 743270; call rule not given here); settings: NS3 helicase binding to Cy5-dT15 DNA, stronger effect = higher value, concentration not given here
# [10] = target: Single-stranded DNA-binding protein (Escherichia coli (strain K12)) (UniProt P0AGE0); assay: E. coli SSB displacement from DNA, counter-screen for HCV NS3 helicase inhibitor project, biochemical, fluorescence polarization, NIH Clinical Collection (AID 743271; in the data active means inhibition above about 28%); settings: stronger effect = higher value, concentration not given here
# [11] = fluorescence interference in NS3h assay format, artefact control for HCV NS3 helicase inhibitor project, biochemical, NIH Clinical Collection (AID 743272; call rule not given here;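 further: HCV NS3 helicase with a Cy5 labelled single stranded DNA probe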); settings: fluorescence interference counterscreen, stronger effect = lower value
# [12] = modulation of C. elegans fzo-1 (AID 1259413; call rule not given here;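 further: fzo-1 mutant C. elegans worms in liquid wells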); settings: C. elegans fzo-1 modulator screen, mean read-out; stronger effect = higher value
# [13] = differential killing of epithelial or mesenchymal cells, primary screen, imaging, PC-3E GFP, TEM4-18 mCherry, co-culture (AID 1345086;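 active means compounds killing one labelled cell type while sparing the other, by normalised counts and ratio limits, not self-fluorescent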;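 on all read-outs here: cells exposed to compound for 72 h before imaging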;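 on red/green cell ratio (normalised): normalised mesenchymal count divided by normalised epithelial count so high means epithelial killing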); settings: imaging cell counts, at 1 µM; for red/green cell ratio (normalised): actives lie on both sides, counts scaled to control wells, 1 = unselective
# F380Y = assay: modulators of BK channel variants, profiling panel, selectivity assay, cell-based, U2OS BacMam, thallium flux, beta subunits (AID 1259406); settings: at 30 µM;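 further: initial slope of Thallos dye fluorescence rise after thallium is added; log ratio against the mean of 0.3% DMSO vehicle wells on the same plate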
# F380Y/beta2Delta = assay: as above; settings: at 30 µM
# [14] = target: Calcium-activated potassium channel subunit alpha-1 (Homo sapiens) + Leucine-rich repeat-containing protein 26 (Homo sapiens) (UniProt Q12791+Q2I0M4); assay: as above; settings: F380Y/Slo1WT/gamma1, at 30 µM
# R275C = assay: as above; settings: at 30 µM
# R275C/beta1 = assay: as above; settings: at 30 µM
# R275C/beta2Delta = assay: as above; settings: at 30 µM
# [15] = stronger effect = lower value, cell number ratio, induced over uninduced
# [16] = measured here: relative caspase fold change +Dox/-Dox
# [17] = measured here: total cells with miR-34 induction, stronger effect = lower value
# [18] = measured here: total cells without miR-34 induction
# [19] = MELAS cybrid survival, CellTiter-Glo 48 h, stronger effect = higher value
# [20] = Rieske KO mouse fibroblast survival, CellTiter-Glo 72 h
# [21] = measured here: epithelial PC-3E GFP cell survival
# [22] = measured here: mesenchymal TEM4-18 mCherry cell survival
# Sequence of 6-phosphogluconate dehydrogenase, decarboxylating (Homo sapiens) (P52209 whole entry, looked up): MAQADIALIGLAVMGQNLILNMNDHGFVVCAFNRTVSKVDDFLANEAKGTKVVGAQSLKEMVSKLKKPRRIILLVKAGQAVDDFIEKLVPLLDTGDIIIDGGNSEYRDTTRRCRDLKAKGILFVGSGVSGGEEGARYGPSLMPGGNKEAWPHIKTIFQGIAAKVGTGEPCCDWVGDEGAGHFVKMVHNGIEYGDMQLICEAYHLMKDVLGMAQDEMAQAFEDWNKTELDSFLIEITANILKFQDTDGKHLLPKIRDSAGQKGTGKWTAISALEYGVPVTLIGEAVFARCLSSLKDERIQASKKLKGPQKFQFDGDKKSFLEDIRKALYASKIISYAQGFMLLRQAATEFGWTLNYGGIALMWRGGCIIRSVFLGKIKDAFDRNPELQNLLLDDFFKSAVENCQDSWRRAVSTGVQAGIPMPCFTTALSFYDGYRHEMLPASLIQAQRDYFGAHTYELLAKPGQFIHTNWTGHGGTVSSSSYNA
# Sequence of Mitogen-activated protein kinase 7 (Homo sapiens) (Q13164 whole entry, looked up, the tested form may be a part): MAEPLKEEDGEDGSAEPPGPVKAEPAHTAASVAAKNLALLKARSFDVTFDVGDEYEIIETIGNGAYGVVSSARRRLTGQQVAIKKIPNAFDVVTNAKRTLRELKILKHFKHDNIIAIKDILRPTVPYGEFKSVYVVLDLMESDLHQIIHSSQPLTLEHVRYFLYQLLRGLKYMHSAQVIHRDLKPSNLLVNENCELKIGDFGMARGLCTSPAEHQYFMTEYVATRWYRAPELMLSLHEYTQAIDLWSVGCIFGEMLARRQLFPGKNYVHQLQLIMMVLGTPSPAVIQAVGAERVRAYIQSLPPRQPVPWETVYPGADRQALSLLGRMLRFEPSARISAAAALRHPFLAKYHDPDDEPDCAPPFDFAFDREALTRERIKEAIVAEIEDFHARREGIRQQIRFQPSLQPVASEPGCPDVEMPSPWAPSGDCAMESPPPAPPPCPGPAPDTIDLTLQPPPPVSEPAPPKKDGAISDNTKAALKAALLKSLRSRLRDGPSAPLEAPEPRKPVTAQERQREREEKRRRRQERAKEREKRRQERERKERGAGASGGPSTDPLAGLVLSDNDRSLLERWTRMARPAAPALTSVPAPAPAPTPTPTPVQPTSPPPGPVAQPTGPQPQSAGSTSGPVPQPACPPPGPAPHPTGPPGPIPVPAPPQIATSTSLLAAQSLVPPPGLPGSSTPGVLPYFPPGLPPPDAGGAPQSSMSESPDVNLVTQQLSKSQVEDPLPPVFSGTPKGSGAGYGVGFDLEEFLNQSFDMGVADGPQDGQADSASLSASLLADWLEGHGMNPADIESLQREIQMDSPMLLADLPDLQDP
# Sequence of NAD(+) hydrolase SARM1 (Homo sapiens) (Q6SZW1 whole entry, looked up, the tested form may be a part): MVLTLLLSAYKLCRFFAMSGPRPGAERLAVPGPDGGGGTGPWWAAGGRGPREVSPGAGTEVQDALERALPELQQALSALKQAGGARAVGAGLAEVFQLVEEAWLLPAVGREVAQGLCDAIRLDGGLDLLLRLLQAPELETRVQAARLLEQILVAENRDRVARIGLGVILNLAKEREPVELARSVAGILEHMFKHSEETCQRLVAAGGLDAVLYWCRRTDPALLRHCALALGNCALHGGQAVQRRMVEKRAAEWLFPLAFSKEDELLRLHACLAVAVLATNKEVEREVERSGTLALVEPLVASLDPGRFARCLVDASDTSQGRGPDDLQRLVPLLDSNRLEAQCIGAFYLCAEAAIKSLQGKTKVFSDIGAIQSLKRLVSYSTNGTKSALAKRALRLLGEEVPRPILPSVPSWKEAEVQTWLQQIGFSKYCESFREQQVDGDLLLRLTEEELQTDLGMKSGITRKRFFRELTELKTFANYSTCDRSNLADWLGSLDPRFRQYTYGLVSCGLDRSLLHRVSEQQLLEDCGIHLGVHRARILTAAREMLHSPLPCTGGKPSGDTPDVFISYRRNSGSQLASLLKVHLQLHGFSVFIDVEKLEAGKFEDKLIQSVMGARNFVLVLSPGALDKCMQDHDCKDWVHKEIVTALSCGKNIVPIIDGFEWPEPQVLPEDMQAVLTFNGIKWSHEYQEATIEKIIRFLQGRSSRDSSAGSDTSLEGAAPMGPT
# Sequence of Calcium-activated potassium channel subunit alpha-1 (Homo sapiens) + Leucine-rich repeat-containing protein 26 (Homo sapiens) (Q2I0M4 whole entry, looked up, one chain of several): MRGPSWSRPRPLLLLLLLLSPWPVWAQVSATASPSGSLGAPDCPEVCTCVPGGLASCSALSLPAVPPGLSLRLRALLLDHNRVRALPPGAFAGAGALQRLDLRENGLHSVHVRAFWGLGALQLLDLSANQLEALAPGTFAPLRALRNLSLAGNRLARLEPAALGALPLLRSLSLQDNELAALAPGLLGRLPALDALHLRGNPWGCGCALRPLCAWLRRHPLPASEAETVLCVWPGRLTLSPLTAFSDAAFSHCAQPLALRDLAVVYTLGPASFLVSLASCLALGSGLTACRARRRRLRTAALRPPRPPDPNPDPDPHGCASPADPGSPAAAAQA
structure (smiles),measurement,setting,value
COc1ccc(C[C@H](N)C(=O)N[C@H]2[C@@H](O)[C@H](n3cnc4c(N(C)C)ncnc43)O[C@@H]2CO)cc1,parasite load remaining,[1],-0.025% (inactive) and -0.34% (inactive)
same,viability,[1],17.9% and 1%
same,inhibition,[2],-10.2% (inactive)
same,fold change,[3]; [15],1.03 (inactive) and 1.04 (inactive)
same,fold change,[3]; [16],1.77 and 0.862
same,cell count,[3]; [17],1000 and 950
same,cell count,[3]; [18],976 and 910
same,z-score,[4]; [19],0.777 (inactive)
same,z-score,[4]; [20],-0.707
same,remaining NAD,[5],10 nM (inactive)
same,luciferase signal,[6],244 AU (inactive)
same,z-score,[7],-2.25 (inactive)
Cc1cccc(C)c1NC(=O)C1CCCCN1C (configuration not stated),parasite load remaining,[1],174% (inactive) and 77.7% (inactive) and 69.1% (inactive)
same,viability,[1],85.7% and 198% and 72.6%
same,fluorescence ratio,[8],0.96 (inactive)
same,inhibition,[9],-2.84% (inactive)
same,inhibition,[10],1.97% (inactive)
same,fluorescence ratio,[11],0.95 (inactive)
same,inhibition,[2],10.7% (inactive)
same,mean signal,[12],253 (inactive)
same,red/green cell ratio (normalised),[13],1.21 (inactive)
same,normalised cell number,[13]; [21],1.19
same,normalised cell number,[13]; [22],1.44
same,fold change,[3]; [15],0.977 (inactive) and 0.928 (inactive) and 0.875 (inactive)
same,fold change,[3]; [16],1.53 and 0.775 and 2.13
same,cell count,[3]; [17],8050 and 8030 and 11600
same,cell count,[3]; [18],8240 and 8660 and 13200
same,z-score,[4]; [19],-0.27 (inactive) and -0.937 (inactive)
same,z-score,[4]; [20],-0.166 and -1.35
same,remaining NAD,[5],10 nM (inactive)
same,luciferase signal,[6],68 AU (inactive)
same,z-score,[7],0.56 (inactive)
same,log fold change Tl+ flux,F380Y,0.0251 (inactive)
same,log fold change Tl+ flux,F380Y/beta2Delta,0.00729 (inactive)
same,log fold change Tl+ flux,[14],0.0131 (inactive)
same,log fold change Tl+ flux,R275C,-0.0395 (inactive)
same,log fold change Tl+ flux,R275C/beta1,-0.0108 (inactive)
same,log fold change Tl+ flux,R275C/beta2Delta,0.00999 (inactive)
N[C@@H](Cc1cnc[nH]1)C(=O)Nc1ccc2ccccc2c1,inhibition,[2],-4.42% (inactive)
CC(=O)O[C@@H]1CC2C(C)(C)C=CC(=O)[C@]2(C)C2CC[C@@]3(C)[C@H](c4ccoc4)OC(=O)C4OC43[C@@]21C (some centres not stated),inhibition,[2],-6.87% (inactive)
C[N+]1(C)CCCC(OC(=O)C(O)(c2ccccc2)c2ccccc2)C1 (configuration not stated),fluorescence ratio,[8],1.02 (inactive)
same,inhibition,[9],-3.18% (inactive)
same,inhibition,[10],-3.53% (inactive)
same,fluorescence ratio,[11],0.96 (inactive)
same,inhibition,[2],-19.7% (inactive)
same,mean signal,[12],266 (inactive)
same,red/green cell ratio (normalised),[13],1.05 (inactive)
same,normalised cell number,[13]; [21],1.31
same,normalised cell number,[13]; [22],1.37
same,fold change,[3]; [15],0.951 (inactive) and 0.851 (inactive) and 0.901 (inactive)
same,fold change,[3]; [16],0.965 and 1.32 and 4.07
same,cell count,[3]; [17],10300 and 8730 and 11200
same,cell count,[3]; [18],10800 and 10200 and 12500
same,z-score,[4]; [19],0.378 (inactive)
same,z-score,[4]; [20],0.26
same,remaining NAD,[5],10 nM (inactive)
same,luciferase signal,[6],36 AU (inactive)
same,z-score,[7],0.49 (inactive)
same,log fold change Tl+ flux,F380Y,0.00904 (inactive)
same,log fold change Tl+ flux,F380Y/beta2Delta,-0.0376 (inactive)
same,log fold change Tl+ flux,[14],-0.0154 (inactive)
same,log fold change Tl+ flux,R275C,0.00512 (inactive)
same,log fold change Tl+ flux,R275C/beta1,0.0318 (inactive)
same,log fold change Tl+ flux,R275C/beta2Delta,-0.0151 (inactive)
CC(C)NCC(O)COc1ccc(CC(N)=O)cc1 (configuration not stated),fluorescence ratio,[8],1.03 (inactive)
same,inhibition,[9],-0.45% (inactive)
same,inhibition,[10],0.29% (inactive)
same,fluorescence ratio,[11],0.98 (inactive)
same,inhibition,[2],-17.1% (inactive)
same,mean signal,[12],244 (inactive)
same,red/green cell ratio (normalised),[13],0.99 (inactive)
same,normalised cell number,[13]; [21],1.11
same,normalised cell number,[13]; [22],1.09
same,z-score,[4]; [19],-0.4 (inactive)
same,z-score,[4]; [20],-0.19
same,remaining NAD,[5],10 nM (inactive)
same,luciferase signal,[6],52 AU (inactive)
same,log fold change Tl+ flux,F380Y,-0.0247 (inactive)
same,log fold change Tl+ flux,F380Y/beta2Delta,0.00577 (inactive)
same,log fold change Tl+ flux,[14],-0.00874 (inactive)
same,log fold change Tl+ flux,R275C,-0.00467 (inactive)
same,log fold change Tl+ flux,R275C/beta1,0.0259 (inactive)
same,log fold change Tl+ flux,R275C/beta2Delta,-0.0455 (inactive)
N[C@@H](C=O)[C@@H](O)[C@H](O)[C@H](O)CO,inhibition,[2],-0.658% (inactive)
CC(C)c1c(O)ccc2c1CCC1C(C)(CO)CCCC21C (configuration not stated),inhibition,[2],-0.0186% (inactive)
C[C@@H]1[C@H]2[C@H](O[C@@H]3O[C@H](CO)[C@@H](O)[C@H](O)[C@H]3O)OC=C(C(=O)O)[C@H]2C[C@@H]1O,inhibition,[2],16.7% (inactive)
CC(=O)c1cc2c(cc1O)OC(C)(C)C=C2,inhibition,[2],16.8% (inactive)
